This is a sample that favours compounds with a hit; in the whole collection about 2.4% have one here.
NadD inh: blocks S. aureus nicotinate mononucleotide adenylyltransferase | purified NadD enzyme, colorimetric absorbance read-out | inhibition, % at 20 µM | 360,000 tested, 0.78% active | AID 602399; in the data active = inhibition above about 26%
Rpn11 block: blocks the human proteasome subunit Rpn11 | human 26S proteasome, Ub4-pepOG fluorescence polarization; 20S core pre-blocked with epoxomicin | inhibition, % at 20 µM | 360,000 tested, 0.59% active;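 active = inhibition at 20 µM, scaled to each plate's controls, above about 33%, limit read from the data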
PREPL inhibitor: inhibits the human prolyl oligopeptidase-like enzyme; recombinant PREPL, fluorescence polarization activity-based probe; inhibition, % at 5.96 µM; 320,000 tested, 0.68% active; AID 2751; in the data active = inhibition above about 43%;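 also: 0% = enzyme with DMSO and 100% = wells lacking enzyme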
Target sequence (Q4J6C6 whole entry, looked up): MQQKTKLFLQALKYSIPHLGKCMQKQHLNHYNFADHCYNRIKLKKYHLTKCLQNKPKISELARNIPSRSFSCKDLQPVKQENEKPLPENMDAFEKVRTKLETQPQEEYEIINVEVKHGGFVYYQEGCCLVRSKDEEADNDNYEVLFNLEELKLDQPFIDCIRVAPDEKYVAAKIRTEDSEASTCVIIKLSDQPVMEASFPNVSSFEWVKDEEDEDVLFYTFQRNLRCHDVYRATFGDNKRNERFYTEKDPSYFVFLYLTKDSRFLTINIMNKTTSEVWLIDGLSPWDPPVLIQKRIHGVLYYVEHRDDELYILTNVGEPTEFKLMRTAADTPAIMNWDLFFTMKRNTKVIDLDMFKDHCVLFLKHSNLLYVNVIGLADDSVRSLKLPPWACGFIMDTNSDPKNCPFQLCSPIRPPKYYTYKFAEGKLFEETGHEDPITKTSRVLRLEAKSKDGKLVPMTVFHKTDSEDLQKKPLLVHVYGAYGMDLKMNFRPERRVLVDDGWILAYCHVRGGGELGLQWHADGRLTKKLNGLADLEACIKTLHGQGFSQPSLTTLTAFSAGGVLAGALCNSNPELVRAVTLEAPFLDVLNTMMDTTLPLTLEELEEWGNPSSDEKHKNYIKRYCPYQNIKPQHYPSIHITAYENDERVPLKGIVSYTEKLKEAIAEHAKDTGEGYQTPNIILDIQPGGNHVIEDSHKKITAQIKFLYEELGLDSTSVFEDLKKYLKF
PP5 primary: PP5 (human) phosphatase inhibition | P53041 | purified PP5c, OMFP substrate fluorescence | inhibition, % at 6.7 µM | 320,000 tested, 0.18% active | AID 1987;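 active = inhibition above the campaign's mean inhibition across all tested compounds plus 3 SD, cut at about 9.5% in these data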;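 also: 0% = DMSO only and 100% = 100 µM cantharidin control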
PP1 inh: PP1-alpha (human) inhibition in PP5 counter-screen; AID 2235; inhibition, % at 6.7 µM; purified PP1alpha, OMFP fluorescence; 320,000 tested, 0.9% active; P62136;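 active = inhibition above the mean inhibition of all tested compounds plus 3 SD, computed separately for each screening campaign, cut at about 15% in these data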
Rpn11 confirm: confirmation of human proteasome Rpn11 inhibitors; shares compounds with Rpn11 block; 1,900 tested, 29% active; inhibition, % at 20 µM; purified human 26S proteasome, Ub4-pepOG fluorescence polarization; proteasome pretreated with epoxomicin; AID 602318
MMP-2 inh: blocks human MMP-2, flagging nonselective RPN11 hits; inhibition, % at 20 µM; shares compounds with Rpn11 block; recombinant MMP-2, FRET peptide cleavage fluorescence; 1,900 tested, 4% active;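 also: human MMP-2 activated beforehand with APMA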
Thrombin inh: blocks bovine thrombin, flagging nonselective RPN11 hits. shares compounds with Rpn11 block. bovine thrombin cleavage of Ub4-pepOG, fluorescence polarization. inhibition, % at 20 µM. 1,900 tested, 13% active;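 active = mean inhibition at least 40% at 20 µM, or signal 3 deviations below plate average, so some actives read negative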;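 also: plate controls were thrombin with DMSO for no effect and buffer wells lacking thrombin for full effect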
The depositor's hits bear a star; · = no result shown; + = active, no number. Rule as the data show it, unless noted: active = inhibition above about 40%; inactive = the rest.

SMILES	NadD inh	Rpn11 block	PREPL inhibitor	PP5 primary	PP1 inh	Rpn11 confirm	MMP-2 inh	Thrombin inh
Cc1ccc2oc(=O)c3cc(C(=O)NCCN4CCN(C)CC4)sc3c2c1	-6	8	2	3	-3	·	·	·
Cc1cccn2c(=O)c3cc(C#N)c(=NC(=O)c4ccco4)n(Cc4ccco4)c3nc12	16	-30	-10	2	-2	·	·	·
O=C(Nc1ccc(Cl)cc1)Nc1ccccc1Sc1ncc([N+](=O)[O-])s1	30	44*	2	-2	2	-9	30	-19
CCOc1ccc2nc(NC(=O)Cn3[nH]c(=O)c4ccccc4c3=O)sc2c1	9	68*	-2	0	5	56*	-4	25
CCOC(=O)C1=CCC(c2ccccc2C(F)(F)F)N(S(=O)(=O)c2ccc(C)cc2)C1 (stereo not drawn)	-8	1	·	·	·	·	·	·
CCC(CC)c1nnc(NC(=O)c2cccc(S(=O)(=O)N3CCc4ccccc43)c2)s1	9	6	6	2	-1	·	·	·
O=C(N/N=C/c1ccccc1)c1ccc(CN2C(=O)c3cccc4cccc2c34)cc1	15	+	-6	1	7	199*	-12	-1
O=C(O)c1[nH]c(-c2ccccc2)c2c1C(=O)N(C1CC1)C2=O	-6	3	·	·	·	·	·	·
O=C(N=c1ccn(-c2nc3ccccc3nc2NS(=O)(=O)c2ccccc2)cc1)c1cccs1	19	·	-13	4	0	·	·	·
CC1=C(C(=O)OCC2CCCO2)C(c2coc3ccccc3c2=O)C2=C(CCCC2=O)N1 (stereo not drawn)	5	5	-2	-4	-2	·	·	·
CC(C)C(=O)Nc1ccc(NC(=O)c2cc3ccccc3o2)cc1	-3	177*	7	0	3	-3	-19	-1
NC(=O)N/N=C/c1sc(N2CCCCC2)nc1-c1cccs1	2	56*	16	1	5	4	-11	-1
COc1cc(C(=O)Nn2cnnc2)ccc1OC(F)F	-4	-3	3	-1	1	·	·	·
Cc1ccc(C(=O)O)cc1-c1ccc(/C=C2/NC(=O)N(c3ccccc3)C2=O)o1	18	42*	2	0	1	75*	18	31
N#CCC(=O)c1ccccc1Oc1ccc(Cl)cc1	0	65*	9	2	4	10	18	12
COc1cc2ccc(C(C)=NNC(N)=S)cc2cc1OC	0	83*	·	·	·	-10	3	-13
NNC(=O)COc1ccc(-c2nccc(-c3ccc(F)cc3)n2)cc1	9	4	-12	4	5	·	·	·
CCOc1ccc2nc(Nc3nc(CSc4nnnn4-c4ccccc4)cc(=O)[nH]3)nc(C)c2c1	2	38*	11	4	-2	-3	-18	6
CC(C)[C@H](NC(=O)c1ccco1)C(=O)OCC(=O)c1ccc(Br)s1	-4	15	9	·	·	·	·	·
O=C(N/N=C/c1cccnc1)c1ccc(NC(=O)c2cccc(Cl)c2)cc1	-2	64*	-12	0	15	44*	-8	-15
CCCC(=O)NC(c1ccco1)c1cc(Cl)c2cccnc2c1O (stereo not drawn)	10	42*	29	2	7	12	16	1
O=CNc1ccc(OC(=O)c2cncc(Br)c2)cc1	-1	3	3	4	-1	·	·	·
COc1ccc(N=Cc2oc3ccc4ccccc4c3c2O)cc1	-2	56*	2	5	12	60*	-42	21
CC(C)(C)C(=O)c1c(N)[nH]c(C(=O)c2ccccc2)c1-c1cc2ccccc2nc1Cl	8	·	·	·	·	·	·	·
O=C(O)c1cc(-c2ccco2)nn1-c1cccc(Cl)c1	6	42*	9	-3	12	19	15	6
SMILES	NadD inh	Rpn11 block	PREPL inhibitor	PP5 primary	PP1 inh	Rpn11 confirm	MMP-2 inh	Thrombin inh
Nc1c(C(=O)NCCN2CCOCC2)c2nc3ccccc3nc2n1CCc1ccccc1	4	32*	37	5	6	5	8	-7
Cc1onc(-c2ccccc2)c1C(=O)Nc1nc2c(s1)C(=O)CC(C)(C)C2	-3	117*	-14	-5	3	2	-2	-16
O=c1c2c3c(sc2nc(NCCO)n1Cc1ccco1)CCCCC3	-5	-25	4	4	-2	·	·	·
COCCNC(=S)N(CCc1c(C)[nH]c2ccc(OC)cc12)Cc1cccnc1	0	-1	12	0	-1	·	·	·
O=C(CN1CCCc2ccccc21)N/N=C/c1ccccc1	3	66*	27	0	5	10	-13	-5
O=C(Nc1cccnc1)c1ccc(Cl)c(S(=O)(=O)N2CCCCC2)c1	2	1	-2	1	0	·	·	·
COc1ccccc1NC(=O)Cn1c(C)nc2c(sc(=S)n2Cc2ccco2)c1=O	9	58*	-2	2	4	7	-37	1
Cc1ccc2nc(NC(=O)c3ccc(S(=O)(=O)N4CCCc5ccccc54)cc3)sc2c1	17	41*	-1	-1	0	-15	-34	-14
COc1ccc(/C=C2\SC(=S)N(CCCC(=O)Nc3ccc(C(=O)O)cc3)C2=O)cc1OC	2	56*	13	2	8	67*	-24	52*
CC1(C)CC(NS(=O)(=O)c2ccc(C(C)(C)C)cc2)CC(C)(C)N1	-8	-2	-5	3	-1	·	·	·
CC1CC(C)CN(C(CCc2ccccc2)C(=O)NC2CCCCC2)C1 (stereo not drawn)	-5	5	·	·	·	·	·	·
COCCCNC(=S)N1CCC(NC(=O)c2ccco2)CC1	-6	-1	8	-1	-3	·	·	·
O=C(Nc1nnc(Cc2c[nH]c3ccccc23)s1)c1ccc(Cl)cc1Cl	13	42*	1	3	-1	29	0	10
COc1ccccc1NC(=O)CSc1ccc(-c2ccc(-n3cccn3)cc2)nn1	1	97*	11	3	-2	117*	-13	3
COc1ccccc1OCc1nnc(SCC(=O)N2CCCC2)o1	1	0	3	-1	1	·	·	·
Cn1ccc2c(/C=C/c3ccc(F)cc3)cc3c(c21)C1CCC3O1 (stereo not drawn)	-6	1	·	·	·	·	·	·
Cc1cccc2c1NC(=O)C2(c1ccc(O)cc1)c1ccc(O)cc1	-5	2	-8	3	5	·	·	·
COCCCn1c(=O)/c(=C/c2ccccc2OC(F)F)s/c1=C(\C#N)C(=O)NCCOC	-8	84*	·	·	·	24	47*	-1
O=C(NCCCN1CCCC1)c1ccc(CS(=O)(=O)c2ccc(Br)cc2)o1	3	13	-7	-1	-1	·	·	·
Cc1ccc(-n2cccc2/C=C2/C(=N)N3C(=NC2=O)SN=C3S(C)(=O)=O)cc1Cl	25	168*	6	7	7	160*	-7	109*
O=C(Cc1ccc(Cl)cc1)Nc1ccc(N2CCCC2)cc1	30	5	7	-6	-2	·	·	·
C[C@H]1COC(=O)[C@@H](CC(=O)OC(C)(C)C)C/C=C\C[C@H](CC(=O)NCCO)C(=O)N1	-1	-5	15	·	·	·	·	·

Screening data (PubChem)
